Experimental findings from PubChem BioAssay (NCI) are described below.

Several values for one entry are separate records, joined by “and”; a condition that tells them apart may be missing. Identical values can stand only once. Compounds without any hit were thinned out: in the full panel of roughly 83,000, 20% have a hit.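 Assay: single dose, 48 h. Readout: percent growth (0 = no net growth; negative = cell death). Active: <10.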 A number with no mark means an inactive call. Activity calls are given as the source filed them.

Among the test systems are RPMI-8226 leukemia; OVCAR-8 ovarian; OVCAR-5 ovarian; OVCAR-4 ovarian; SK-OV-3 ovarian; IGROV1 ovarian; OVCAR-3 ovarian; NCI/ADR-RES ovarian; T-47D breast; BT-549 breast; MDA-MB-435 melanoma; SW-620 colon; MCF7 breast; HCT-116 colon; HCC-2998 colon; SR leukemia; HS 578T breast; KM12 colon.
Holding throughout (experiment): NCI-60 one-dose screen, 48 h (100 = growth as untreated, 0 = no growth, -100 = all killed)
Holding throughout (conditions): 10 µM unless noted

`COc1cc(C(O)C2C(=O)OCC2C2(c3ccc4c(c3)OCO4)SCCCS2)cc(OC)c1OC` (stereo not drawn): the growth with RPMI-8226 leukemia was 98.9%; with OVCAR-8 ovarian, 102%; in the assay on OVCAR-5 ovarian, 97.2%; in the assay on OVCAR-4 ovarian, 103%; in the assay with SK-OV-3 ovarian, 105%; with IGROV1 ovarian, 94.5%. Further, the growth with OVCAR-3 ovarian is 105%; with NCI/ADR-RES ovarian, 89.4%; in the assay with T-47D breast, 107%; with BT-549 breast, 102%; in the assay on MDA-MB-435 melanoma, 101%; in the assay with SW-620 colon it was 102%. Besides, the growth was 97.6% in the assay on MCF7 breast, 91.7% with HCT-116 colon and 98.5% with HCC-2998 colon.
Take `OCCN1CCCCCCC1`: the growth with SR leukemia is 109%; in the assay with OVCAR-8 ovarian, 101%; in the assay with OVCAR-5 ovarian it was 109%; in the assay with SK-OV-3 ovarian, 103%; in the assay on IGROV1 ovarian, 104%; in the assay with OVCAR-3 ovarian, 111%. Further, the growth in the assay on HS 578T breast was 90.8%; in the assay with NCI/ADR-RES ovarian, 102%; with T-47D breast it was 95.6%; in the assay with BT-549 breast it was 98.2%; in the assay on MDA-MB-435 melanoma, 98.4%; with SW-620 colon, 108%. Moreover, the growth with MCF7 breast was 99%; in the assay on HCT-116 colon, 97.1%; in the assay with HCC-2998 colon it was 100%.
As to `C#CCOC(=O)Nc1ccccc1`, the growth is 111% in the assay with SR leukemia; 103% with OVCAR-8 ovarian; 95.8% with OVCAR-5 ovarian; 93.5% in the assay on OVCAR-4 ovarian; 109% with SK-OV-3 ovarian; 109% in the assay with IGROV1 ovarian. The growth is 115% in the assay with OVCAR-3 ovarian; 104% in the assay on NCI/ADR-RES ovarian; 109% in the assay with T-47D breast; 106% in the assay on BT-549 breast; 98.8% in the assay on MDA-MB-435 melanoma; 105% in the assay on SW-620 colon. For the same compound, the growth in the assay with MCF7 breast is 87.4%; in the assay on HCT-116 colon, 105%.
Turning to `CC(=O)Nc1ccc(S(N)(=O)=O)cc1`, the growth was 117% and 105% in the assay with SR leukemia; 99.5% and 97.6% in the assay with OVCAR-8 ovarian; 106% and 102% in the assay with OVCAR-5 ovarian; 99.4% and 105% with OVCAR-4 ovarian; 99.5% and 97.1% in the assay with IGROV1 ovarian; 110% and 116% in the assay on OVCAR-3 ovarian. Besides, the growth is 102% and 104% in the assay with NCI/ADR-RES ovarian; 87.7% and 100% in the assay with T-47D breast; 104% in the assay on BT-549 breast; 97.4% and 96.3% in the assay with MDA-MB-435 melanoma; 96.7% and 104% in the assay on SW-620 colon; 91.8% and 93.3% with MCF7 breast. The growth with HCT-116 colon was 94.2% and 93.6%; with HCC-2998 colon it was 108%; with KM12 colon, 109% and 108%.
For `Nc1cc(N)c(N)cc1N`, the growth in the assay on SR leukemia is -7.21% (active); in the assay with OVCAR-8 ovarian it was 63.3%; with OVCAR-5 ovarian it was -9.01% (active); in the assay with OVCAR-4 ovarian, 25.3%; in the assay with IGROV1 ovarian, 47.6%; with OVCAR-3 ovarian, -55.1% (active). In addition, the growth in the assay on NCI/ADR-RES ovarian is 59.6%; in the assay with T-47D breast, 81.7%; in the assay with BT-549 breast it was 85.4%; in the assay with MDA-MB-435 melanoma, -73.8% (active); with SW-620 colon, 7.1% (active); with MCF7 breast it was -49.2% (active). Besides, the values for the growth in the assay on HCT-116 colon and in the assay on HCC-2998 colon were 0.84% (active) and 101%, respectively.
Take `CC1CCC(C(C)C)C(NNC(N)=O)C1` (stereo not drawn): the growth was 100% in the assay with SR leukemia; 100% in the assay on OVCAR-8 ovarian; 131% in the assay with OVCAR-5 ovarian; 111% in the assay with OVCAR-4 ovarian; 110% with IGROV1 ovarian; 103% in the assay on OVCAR-3 ovarian. Besides, the growth in the assay on HS 578T breast was 91.6%; in the assay on NCI/ADR-RES ovarian, 105%; in the assay on MDA-MB-435 melanoma it was 101%; in the assay on SW-620 colon, 98%; in the assay with MCF7 breast, 100%; in the assay with HCT-116 colon, 99.5%. Also, the growth in the assay on KM12 colon was 94%.
Turning to `CCCCCCCCCCCCCCCc1ccc(N)c(OC2OC(CO)C(O)C(O)C2O)c1` (stereo not drawn), the growth is 40.2% with SR leukemia; 87.1% in the assay with OVCAR-8 ovarian; 65.8% with OVCAR-5 ovarian; 85.2% in the assay on OVCAR-4 ovarian; 149% in the assay with SK-OV-3 ovarian; 93.6% with OVCAR-3 ovarian. In addition, the growth in the assay on NCI/ADR-RES ovarian is 73%; in the assay with T-47D breast it was 104%; with BT-549 breast, 54.8%; in the assay with MDA-MB-435 melanoma, 99.6%; in the assay on SW-620 colon, 98.2%; in the assay with MCF7 breast, 93.7%. In the assay with HCT-116 colon, the growth is 87.7%.
On to `NC(Cc1c[nH]c2ccccc12)C(=O)O` (stereo not drawn), for which the growth in the assay on SR leukemia was 53.3% and 105%; in the assay on OVCAR-8 ovarian, 58.3% and 93.5%; in the assay with OVCAR-5 ovarian, 91.7% and 103%; in the assay with OVCAR-4 ovarian, 108% and 102%; with IGROV1 ovarian it was 105% and 120%; in the assay with OVCAR-3 ovarian it was 120% and 107%. Further, the growth in the assay on NCI/ADR-RES ovarian is 105% and 111%; with T-47D breast it was 110%; in the assay with BT-549 breast, 113% and 102%; in the assay on MDA-MB-435 melanoma, 98.9% and 105%; in the assay with SW-620 colon it was 111% and 95.9%; with MCF7 breast, 105% and 98.5%. The growth in the assay on HCT-116 colon was 91.4% and 86.7%; with KM12 colon, 108% and 109%.
